High-throughput results (PubChem)
Sampled rows, rich in hits. Any-hit rate of the full collection: about 9%.
G9a inh – inhibitors of human histone lysine methyltransferase G9a | hit rate 8.8% among 350,000 | AID 504332 | G9a H3K9 monomethylation, AlphaScreen, 2 h | Potency, µM (doses to about 102 µM), hits mostly inhibitors; also: nearly all actives have a fitted effect of over 75% in size
Target sequence (Q96KQ7 913-1193 limits assumed): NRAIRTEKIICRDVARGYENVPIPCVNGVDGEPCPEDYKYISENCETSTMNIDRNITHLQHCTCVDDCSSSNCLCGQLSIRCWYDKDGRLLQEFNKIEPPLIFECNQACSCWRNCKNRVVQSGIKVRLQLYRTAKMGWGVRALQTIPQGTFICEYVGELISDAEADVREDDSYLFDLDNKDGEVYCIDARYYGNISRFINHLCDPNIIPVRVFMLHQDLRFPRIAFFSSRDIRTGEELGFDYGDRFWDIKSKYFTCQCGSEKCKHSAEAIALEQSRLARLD
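Compounds were preincubated with 20 nM G9a for 15 min, after which biotinylated H3K9 peptide (500 nM) and SAM (20 uM) started a 2 h room-temperature reaction. Monomethylated product was quantified by antibody-based AlphaScreen chemiluminescence.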
JMJD2A Tudor – blocks the human JMJD2A Tudor domain | O75164 | AlphaScreen JMJD2A-Tudor / H3K4me3 peptide binding | Potency, µM (doses to about 114 µM), actives largely listed as inhibitors | hit rate 4.4% among 390,000; also: nearly all actives have a fitted effect of over 50% in size
BAZ2B inh – BAZ2B (human) inhibition | hit rate 4.4% among 360,000 | Potency, µM (doses to about 114 µM), hits mostly inhibitors | AID 504333 | AlphaScreen BAZ2B-H3K14Ac peptide displacement; also: nearly all actives have a fitted effect of over 60% in size
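Complex of BAZ2B and biotin-H3K14Ac (50 nM apiece) forms over 30 min at RT, then faces library compounds up to 110 uM for another 30 min; AlphaScreen beads added, 20 min dark incubation, luminescence read.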
HP1b chromo inh – inhibitors of HP1-beta chromodomain binding to methylated histone tails. AlphaScreen HP1-beta / biotin-H3K9me3 peptide binding. Potency, µM (titrated, usually from 114 µM), actives largely listed as inhibitors. hit rate 0.56% among 390,000; also: nearly all actives have a fitted effect of over 70% in size
Target sequence (P83916 whole entry, looked up): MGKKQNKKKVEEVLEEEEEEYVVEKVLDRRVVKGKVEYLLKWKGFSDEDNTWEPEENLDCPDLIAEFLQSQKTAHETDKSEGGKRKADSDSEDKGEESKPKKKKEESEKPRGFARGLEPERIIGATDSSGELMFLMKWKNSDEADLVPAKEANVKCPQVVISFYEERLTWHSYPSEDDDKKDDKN
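AlphaScreen: HP1-beta (50 nM) preformed 30 min with biotin-H3(1-18)K9me3 peptide (50 nM) in PBS pH 7.4, 0.01% Tween-20. Compound added for 30 min at RT, then streptavidin donor/nickel chelate acceptor beads (10 ug/mL) for 30 min.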
ALOX12 inh – ALOX12 (human) lipoxygenase inhibition | hit rate 1.1% among 580,000 | purified 12hLO, xylenol orange hydroperoxide absorbance | P18054 | Potency, µM (titrated, usually from 108 µM), hits mostly inhibitors
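Hydroperoxide product was detected by ferrous iron/xylenol orange as the 573 to 405 nm absorbance ratio. Arachidonic acid at 40 uM (final) was turned over for 30 min at room temperature by 150 nM human 12hLO, pH 7.0 Hepes buffer, after 15 min compound preincubation.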
PLK1 PBD block – inhibitors of human PLK1 polo-box domain binding; hit rate 2.8% among 360,000; Potency, µM, actives largely listed as inhibitors; AID 720504; P53350; Plk1 PBD binding of FITC phosphopeptide, fluorescence polarization; also: series mostly up to about 57 µM; nearly all actives have a fitted effect of over 65% in size
Hits are given with their value; [ ] = remark or other dose. Calls follow the shape of the dose curve; as a rule, active = well fitted curve in the direction sought with a large enough effect; inconclusive = small, poorly fitted or top-dose-only effect, or another doubt; inactive = no such curve, though single readings can be large; an effect the other way counts as inactive or inconclusive.

What do the screens show for `Cc1nn(-c2ccccc2)c(Cl)c1/C=N/Nc1ccc(Cl)c(C(=O)O)c1`?
G9a inh: 3.5µM; JMJD2A Tudor: inconclusive; BAZ2B inh: inconclusive; HP1b chromo inh: inconclusive; ALOX12 inh: inactive; PLK1 PBD block: inconclusive

What do the screens show for `CCN(CC)c1nc2ccccc2[nH]c1=O`?
G9a inh: 31.6µM; JMJD2A Tudor: inactive; BAZ2B inh: inactive; HP1b chromo inh: inactive; ALOX12 inh: inactive; PLK1 PBD block: inactive

How did COc1ccc(N=c2cc(-c3ccc(OC)cc3)oc3ccccc23)cc1 do in these assays?
G9a inh: 14µM; JMJD2A Tudor: 40µM; BAZ2B inh: 28µM; HP1b chromo inh: inactive; ALOX12 inh: inactive; PLK1 PBD block: inactive

What do the screens show for `O=C(NCC1CCCO1)c1cc(-c2ccncc2)nc2ccccc12` (configuration not stated)?
G9a inh: inactive; JMJD2A Tudor: inactive; BAZ2B inh: inactive; HP1b chromo inh: inactive; ALOX12 inh: inactive; PLK1 PBD block: inactive

How did COc1cccc(C2=CC(c3ccccc3)n3nnnc3N2)c1 (configuration not stated) do in these assays?
G9a inh: 39.8µM; JMJD2A Tudor: inactive; BAZ2B inh: inactive; HP1b chromo inh: inactive; ALOX12 inh: inactive; PLK1 PBD block: inactive

How did CCC(=O)Nc1nnc(-c2ccco2)o1 do in these assays?
G9a inh: 22µM; JMJD2A Tudor: 45µM; BAZ2B inh: inconclusive; HP1b chromo inh: inactive; ALOX12 inh: inconclusive; PLK1 PBD block: inactive

What do the screens show for `CN=c1c([N+](=O)[O-])nn(-c2ccc3c(c2)OCCO3)n1O`?
G9a inh: inconclusive; JMJD2A Tudor: inactive[11.4 µM]; BAZ2B inh: inactive; HP1b chromo inh: inactive; ALOX12 inh: inactive; PLK1 PBD block: 24µM

What do the screens show for `Cc1cccc(OC(C)C(=O)OCC(=O)Nc2sccc2C(N)=O)c1` (configuration not stated)?
G9a inh: inactive[2.33 µM]; JMJD2A Tudor: inactive; BAZ2B inh: inactive; HP1b chromo inh: inactive; ALOX12 inh: inactive; PLK1 PBD block: inactive

What do the screens show for `COc1cc2ncnc(NCc3cc(F)ccc3F)c2cc1OC`?
G9a inh: inactive[2.33 µM]; JMJD2A Tudor: inactive; BAZ2B inh: inactive; HP1b chromo inh: inactive; ALOX12 inh: inactive; PLK1 PBD block: inactive

How did CCn1c(=O)c(C(C)=O)c(O)c2ccccc21 do in these assays?
JMJD2A Tudor: inactive; BAZ2B inh: inactive; HP1b chromo inh: inactive; ALOX12 inh: inactive; PLK1 PBD block: inactive

Results for Cc1ccc(NC(=O)Cc2nc(-c3cc(C)n(-c4cc(C)on4)c3C)cs2)cc1 ?
ALOX12 inh: inactive

Results for S=C(NC1CCCCC1)N1CCn2cccc2C1c1ccncc1 (configuration not stated) ?
G9a inh: inconclusive; JMJD2A Tudor: inactive; BAZ2B inh: 50µM; HP1b chromo inh: inactive; ALOX12 inh: inactive; PLK1 PBD block: inactive

Results for Cc1cc(C)cc(NC(=O)CSc2ccc(-c3ccco3)nn2)c1 ?
G9a inh: 25.1µM; JMJD2A Tudor: inactive; BAZ2B inh: inconclusive; HP1b chromo inh: inactive; ALOX12 inh: inactive; PLK1 PBD block: inconclusive

Results for Cc1[nH]c2ccccc2c1C(=O)CN1C(=O)NC2(CCCCCC2)C1=O ?
G9a inh: inactive[12.7 µM]; JMJD2A Tudor: inactive; BAZ2B inh: inactive; HP1b chromo inh: inactive; ALOX12 inh: inactive; PLK1 PBD block: inactive

Results for CCOC(=O)c1cc(NC(=O)C2CCC2)cc(C(=O)OCC)c1 ?
ALOX12 inh: inactive

How did O=C(NCCCN1CCN(c2ccccc2F)CC1)c1ccc2nc(N3CCCCC3)sc2c1 do in these assays?
G9a inh: 11.2µM; JMJD2A Tudor: inconclusive; BAZ2B inh: inactive; HP1b chromo inh: inactive; ALOX12 inh: inconclusive

How did CC1(C)Cc2c(sc3ncn4c(=S)[nH]nc4c23)CO1 do in these assays?
G9a inh: 3.2µM; JMJD2A Tudor: inconclusive; BAZ2B inh: inactive; HP1b chromo inh: inconclusive; ALOX12 inh: inconclusive; PLK1 PBD block: 30µM

Results for CC1Cc2[nH]c(=S)[nH]c(=O)c2C(c2ccc(C(C)C)cc2)O1 (configuration not stated) ?
ALOX12 inh: inactive; PLK1 PBD block: inactive

How did O=C(NN1C(=O)/C(=C/C=C/c2ccccc2)SC1=S)c1ccncc1 do in these assays?
G9a inh: 45µM; JMJD2A Tudor: inactive; BAZ2B inh: inactive; HP1b chromo inh: inactive; ALOX12 inh: inconclusive; PLK1 PBD block: inconclusive

How did CC/C(=N\NC(=S)Nc1cccc(C)c1)c1ccccc1 do in these assays?
G9a inh: inconclusive; JMJD2A Tudor: 50µM; BAZ2B inh: inconclusive; HP1b chromo inh: inconclusive; ALOX12 inh: inconclusive; PLK1 PBD block: inactive

Results for Cc1cc(C(=O)OCC(=O)N2CCOCC2)c2ccccc2n1 ?
G9a inh: inactive; JMJD2A Tudor: 35µM; BAZ2B inh: inactive; HP1b chromo inh: inconclusive; ALOX12 inh: inconclusive; PLK1 PBD block: 15µM

How did COc1ccc(Cl)cc1S(=O)(=O)N1CCN(CC(=O)Nc2ccccc2C(F)(F)F)CC1 do in these assays?
G9a inh: inactive; JMJD2A Tudor: inactive; BAZ2B inh: inactive; HP1b chromo inh: inactive; ALOX12 inh: inactive

How did CN1C(=O)[C@H]2[C@@H](c3ccccc3)N[C@]3(CCCN(Cc4ccco4)C3=O)[C@H]2C1=O do in these assays?
ALOX12 inh: inconclusive; PLK1 PBD block: inactive

How did Cc1ccc(NCC(=O)N=Nc2c(O)n(C)c3ccccc23)cc1 do in these assays?
JMJD2A Tudor: inactive; BAZ2B inh: 18µM; HP1b chromo inh: inactive; ALOX12 inh: inactive; PLK1 PBD block: inactive

What do the screens show for `Cc1ccsc1C(=O)N1CCN(S(=O)(=O)c2cccs2)CC1`?
G9a inh: inactive; JMJD2A Tudor: inactive; BAZ2B inh: inactive; HP1b chromo inh: inactive; ALOX12 inh: inactive; PLK1 PBD block: inactive

How did Cc1ccc(N2CCN(S(=O)(=O)c3nnc(NC(=O)c4ccco4)s3)CC2)cc1 do in these assays?
G9a inh: 28µM; JMJD2A Tudor: inactive; BAZ2B inh: inactive; HP1b chromo inh: inactive; ALOX12 inh: inactive; PLK1 PBD block: inactive

Results for CC1C=CC=CC=CC=CC=CC=CC=CC(OC2OC(C)C(O)C(N)C2O)CC2OC(O)(CC(O)CC(O)C(O)CCC(O)CC(O)CC(=O)OC(C)C(C)C1O)CC(O)C2C(=O)O (configuration not stated) ?
JMJD2A Tudor: 11µM; HP1b chromo inh: inactive; PLK1 PBD block: inconclusive

Results for Cn1c(C(=O)NCC2CC2)nc2nc(-c3ccccc3)c(Cl)cc21 ?
ALOX12 inh: inactive

How did Cc1ccc(NCCN(C)C)c2c(=O)c3cc(O)ccc3sc12 do in these assays?
JMJD2A Tudor: 40µM; HP1b chromo inh: inconclusive; ALOX12 inh: inconclusive; PLK1 PBD block: inactive

What do the screens show for `CCCc1[nH]nc2c1C(c1ccc(OC)cc1OC)C(C#N)=C(N)O2` (configuration not stated)?
G9a inh: inactive[12.7 µM]; JMJD2A Tudor: inactive; BAZ2B inh: inactive; HP1b chromo inh: inactive; ALOX12 inh: inactive; PLK1 PBD block: inactive

How did Cc1ccc(-c2c(C)cc3oc(=O)cc(-c4ccccc4)c3c2C)cc1 do in these assays?
G9a inh: inactive; JMJD2A Tudor: inactive; HP1b chromo inh: inactive; ALOX12 inh: inactive; PLK1 PBD block: inactive

How did Cn1c(=O)c2cc(NC(=O)NCc3ccc(F)cc3)ccc2n1C/C=C/c1ccccc1 do in these assays?
ALOX12 inh: inactive; PLK1 PBD block: inactive
